Shown are actives, neighbours in structure and some others; about 1.4% of the full set was active somewhere.
Polio RdRp inh – poliovirus RNA polymerase inhibition; poliovirus polymerase elongation, fluorescence polarization; stronger effect = lower value; % elongation, % (compound at 16.7 µg/mL); 150,000 tested, 0.66% active; AID 588519; in the data active means % elongation below about 90%
MbtI inh – MbtI salicylate synthase inhibition; P9WFX0; purified MbtI enzyme, fluorescence intensity read-out; inhibition, % (no concentration beside the values); 100,000 tested, 0.89% active; AID 493033; in the data active means inhibition mostly above about 56%, no sharp cut-off; inactive means mostly below about 77%
Mtb MenB inh – inhibitors of Mycobacterium tuberculosis MenB enzyme; P9WNP5; MenB enzyme assay, absorbance read-out; inhibition, % (no concentration beside the values); 100,000 tested, 0.43% active; in the data active means inhibition above about 21%, passing the limit was not always enough
Target sequence (P9WNP5 whole entry, looked up): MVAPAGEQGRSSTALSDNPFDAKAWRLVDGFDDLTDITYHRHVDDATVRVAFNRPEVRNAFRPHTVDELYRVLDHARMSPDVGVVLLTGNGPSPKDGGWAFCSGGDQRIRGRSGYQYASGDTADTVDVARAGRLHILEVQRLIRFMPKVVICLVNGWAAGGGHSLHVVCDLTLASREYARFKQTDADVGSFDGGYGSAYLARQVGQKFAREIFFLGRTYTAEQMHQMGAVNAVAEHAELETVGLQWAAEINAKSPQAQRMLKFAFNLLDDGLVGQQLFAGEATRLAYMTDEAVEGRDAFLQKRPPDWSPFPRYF
AID504770 – E. coli YBA685 growth inhibition, screen for V. cholerae RctB inhibitors. E. coli YBA685 rctB-dependent plasmid, OD600 growth, 3 h; stronger effect = lower value. z-score (no concentration beside the values). 130,000 tested, 0.27% active. AID 504770; in the data active means z-score below about -2, passing the limit was not always enough
* = called active by the depositor; x = no result shown; ! = not confirmed by another sample.

SMILES	Polio RdRp inh	MbtI inh	Mtb MenB inh	AID504770
O=C(O)c1cccc(S(=O)(=O)N2CCCCC2)c1	99.0	-13.9	-54.5	-0.6
CCc1nc2ccccc2c(N)c1C	90.0*	x	14.1	-0.85
CC(C)(C)N1Sc2ccccc2NC1=S	98.0	90.2*!	-5.9	-0.15
NC1=NC(=O)CC(C(=O)O)S1 (configuration not stated)	x	-1.4	x	-0.55
O=C1C=CC(=O)C(CCCCCCC2=CC(=O)C=CC2=O)=C1	101.0	95.7*	11.3	-0.1
c1ccc(CCn2nnnc2C(c2cccnc2)N2CCc3ccccc32)cc1 (configuration not stated)	101.0	5.4	-30.6	-0.15
O=C1CCN(C(=O)Cc2ccc(NS(=O)(=O)c3ccc(F)cc3)cc2)CC1	102.0	-2.7	8.3	-0.15
O=c1c2ccccc2n2c(=S)[nH]nc2n1Cc1ccccc1	98.0	37.9	-106.2	-0.45
COc1ccccc1N1CCN(C(=O)Nc2cn(CC(C)C)c(=O)c3ccccc23)CC1	104.0	x	x	x
CCOC(=O)c1cccc(NC(=O)c2oc3c(c2C)-c2nn(CC)cc2CC3)c1	64.0*	x	x	x
O=CNc1ccc(OC(=O)c2cncc(Br)c2)cc1	78.0*	-7.9	-23.0	-0.15
Cc1cccc(-c2nnc(C3CCN(S(=O)(=O)Cc4ccccc4)CC3)o2)c1	98.0	71.8*	-62.8	-0.5
CC1=NN(C(=O)c2ccco2)C(O)(c2ccncc2)C1 (configuration not stated)	107.0	x	-73.2	-0.85
COC(=O)C(C)NC(=O)c1cccnc1Cl (configuration not stated)	104.0	-9.0	x	-0.85
S=c1nc(CCCCc2nc(=S)[nH][nH]2)[nH][nH]1	75.0*	71.8*	7.6	-0.45
CC(=O)c1cccc(NC(=O)c2oc3c(c2C)-c2nn(Cc4ccc(Cl)cc4)cc2CC3)c1	93.0	x	x	x
CC(C)(C)c1ccc(CC/C=N/O)cc1	102.0	-1.5	11.0	0.55
CO/N=C1\CN(c2nc3c(cc2F)c(=O)c(C(=O)O)cn3C2CC2)CC1CN (configuration not stated)	100.0	x	-1.0	-3.6*
c1csc(C2NCCc3[nH]cnc32)c1 (configuration not stated)	x	x	x	-0.2
CCOc1ccc(C2=C(C(=O)CC)Sc3nncn3N2C(=O)CC)cc1	82.0*	x	x	x
CC1=C(C)C(=O)C(NCc2ccco2)=CC1=O	74.0*	7.5	-120.0	-1.05
COCCNC(=S)N1c2ccccc2CC1C (configuration not stated)	84.0*	63.7*	-33.2	-1.2
CCCCNC(=O)CCC(=O)NNc1nc2ccccc2c2nc(C)nn12	81.0*	x	x	x
O=C(O)c1cn(C2CC2)c2cc(N3CCNCC3)c(F)cc2c1=O	100.0	103.8	3.9	-3.4*
Cc1ccc(C)c(SCC(=O)NC(C)C(c2cccs2)N2CCCC2)c1 (configuration not stated)	99.0	2.9	x	0.25
SMILES	Polio RdRp inh	MbtI inh	Mtb MenB inh	AID504770
COC(=O)C1C(=O)NC(S)=C(C#N)C1c1ccccc1Cl (configuration not stated)	106.0	86.8*	-12.5	-0.25
O=C1NC(c2cccs2)Nc2c1sc(=S)n2-c1ccccc1 (configuration not stated)	105.0	x	-13.0	-1.1
Cc1[nH]ccc(=O)c1OCC(N)=O	x	x	x	2.9
Cn1c(Cc2ccccc2)n[nH]c1=S	101.0	51.9	-25.8	1.3
CCOC(=O)N=c1oc2cc(Cl)c(Cl)cc2o1	99.0	96.3*	3.8	-2.5
Cc1cc(C(F)(F)F)c(C#N)c(=S)[nH]1	104.0	80.9	-33.2	1.5
Cc1cccc(CS(=O)(=O)c2ccc(Cl)cc2)c1F	x	x	x	-0.4
CCOC(=O)c1c(NC(=O)c2cc(-c3cccc(OC)c3)on2)sc2c1CCCC2	77.0*	x	x	x
Cc1cccc(NC(=O)CN(CC2CCCO2)C(=O)c2cc(-c3ccco3)nc3ccccc23)c1C (configuration not stated)	1.0*	102.9	-6.6	-0.8
COc1ccc2c(c1)C(C(C#N)C#N)C(C#N)=C(N)O2 (configuration not stated)	x	x	x	-2.4*
CCOc1ccc(-n2c(N)c(C(=O)N3CCN(C)CC3)sc2=S)cc1	99.0	-0.1	-42.5	0.45
CN(C)CCCN1C(=O)C(=O)/C(=C(/O)c2ccc(S(=O)(=O)N(C)C)cc2)C1c1ccccc1 (configuration not stated)	101.0	7.8	4.6	-0.05
CCCc1nc(=S)[nH][nH]1	101.0	69.3	-9.8	0.45
Cn1nccc1NC(=O)CC#N	x	x	x	-0.75
Cc1cc(C)c2c(-n3cccc3)n[nH]c2n1	x	x	x	-0.9

Compound activity from PubChem BioAssay.
